# Screen size: about 66,000 compounds; about 960 (1.5%) showed an effect of 50% or more. This is one part of a sample in which strong results are shown more often than they occur.
# Test system: Trypanosoma brucei
# Assay: Trypanosoma brucei 72 hour study
# Assay type: functional, organism-based
# Parameters: scale not given: in the data most compounds retested in dose-response had high values
smiles,measurement,setting,value
Cc1cccc(CNCC2COC3(CCCCC3)O2)c1C (configuration not stated),Percent Effect,"30 µM, 30.03 µM",-30.8%
O=C(O)C(F)(F)F.O=C(O)C(F)(F)F.O=C(O)C(F)(F)F.OCCN1CCC2(CC1)CC(NCc1ccccn1)c1ccccc1O2 (configuration not stated),Percent Effect,"30 µM, 30.03 µM",-31.61%
O=C1NCC2(CCCN(Cc3ccccc3F)C2)Oc2ccccc21 (configuration not stated),Percent Effect,"30.3 µM, […]",-8.26%
COc1ccc(CN2CCC[C@H]2c2nc(-c3cncnc3N)no2)cc1,Percent Effect,"30.3 µM, […]",-48.86%
COc1ccc(CN2CCCCC2c2n[nH]cc2-c2cc(C)no2)cc1.Cl (configuration not stated),Percent Effect,"30.3 µM, […]",57.52%
Cc1cc(C2CCCN2Cc2ccn(C)c(=O)c2)on1 (configuration not stated),Percent Effect,"30.3 µM, […]",6.831%
CC(C)c1nc(CNC2CCN(S(C)(=O)=O)CC2)cs1,Percent Effect,"30.3 µM, […]",-4.773%
CC(C)Cn1ccc2c(NC(=O)c3n[nH]c4c3CCC4)cccc21,Percent Effect,"30 µM, 30.03 µM",8.967%
CCc1nc(C2CCCN2C(=O)c2cc[nH]n2)no1 (configuration not stated),Percent Effect,10 µM,-9.958%
same,Percent Effect,"30.3 µM, […]",8.971%
O=C(NCc1ccco1)N1CCC(n2ccc(C(F)(F)F)n2)CC1,Percent Effect,"30 µM, 30.03 µM",-15.14%
O=C(O)C(F)(F)F.c1coc(CN2CC[C@H]3O[C@@H](COCC4CC4)CC[C@H]32)c1,Percent Effect,"30 µM, 30.03 µM",-38.88%
Cc1nc(CN2C(=O)CC[C@@H]3[C@H]2CCN3C2CCOCC2)cs1.O=C(O)C(F)(F)F,Percent Effect,"30 µM, 30.03 µM",-42.08%
CC(=O)N1CCC2(CC1)CCN(C(=O)c1cccc(C(F)(F)F)c1)C2,Percent Effect,"30 µM, 30.03 µM",38.42%
Cc1nccc(NCc2cncc3c2CCN(CC2CC2)C3)n1.Cl.Cl,Percent Effect,"30.3 µM, […]",-82.02%
COc1cccc(S(=O)(=O)CCN2CCN(CCO)CC2)c1,Percent Effect,"30.3 µM, […]",19.12%
COCCN1CCN(CCS(=O)(=O)c2cccc(OC)c2)CC1,Percent Effect,"30.3 µM, […]",-9.149%
COc1cccc(S(=O)(=O)CCN2CCN(CC(F)F)CC2)c1,Percent Effect,"30.3 µM, […]",100.9%
O=C(NCC1CC1)[C@@H]1CCO[C@@H]2CCN(Cc3ccsc3)C[C@H]21.O=C(O)C(F)(F)F,Percent Effect,"30.3 µM, […]",-183.8%
O=C1CC(c2cccc(O)c2)c2c(c(C(=O)O)cn2-c2ccccc2)N1 (configuration not stated),Percent Effect,"30 µM, 30.03 µM",55.14%
O=C1CC(c2ccc(O)cc2)c2c(c(C(=O)O)cn2-c2ccccc2)N1 (configuration not stated),Percent Effect,"30 µM, 30.03 µM",-5.69%
O=C1CC(c2ccccc2)c2c(c(C(=O)O)cn2-c2ccccc2)N1 (configuration not stated),Percent Effect,"30 µM, 30.03 µM",-0.2399%
CC(=O)N1CCC2(CCN(C(=O)c3cccc(C(F)(F)F)c3)CC2)C1,Percent Effect,"30 µM, 30.03 µM",-21.66%
Cc1ccc(NC(=O)Cn2cc(I)cn2)cc1C,Percent Effect,"30 µM, 30.03 µM",-62.87%
COC(=O)CNC(=O)CCc1cc(Cl)cs1,Percent Effect,"30 µM, 30.03 µM",30.07%
CC(C)NC(=O)CCNC(=O)CCc1cc(Cl)cs1,Percent Effect,"30 µM, 30.03 µM",67.45%
CC(C)NC(=O)CCNC(=O)CCc1cc(Br)cs1,Percent Effect,"30 µM, 30.03 µM",-16.2%
CC(C)CN1C(=O)C2(CCN(Cc3ccoc3)C2)c2ccccc21.O=C(O)C(F)(F)F (configuration not stated),Percent Effect,"30.3 µM, […]",-10.51%
Cc1ccc(CN2CCC3(C2)C(=O)N(CC(C)C)c2ccccc23)s1 (configuration not stated),Percent Effect,"30 µM, 30.03 µM",-8.12%
CC(C)CN1C(=O)C2(CCN(Cc3ccc(F)cc3)C2)c2ccccc21 (configuration not stated),Percent Effect,"30.3 µM, […]",100.2%
COCCN1CCC2(CC1)CC(NC(=O)COC)c1ccccc1O2.O=C(O)C(F)(F)F (configuration not stated),Percent Effect,"30.3 µM, […]",-14.34%
CN(C)C(=O)c1n[nH]c2c1CN(CC1CCC1)C2.O=C(O)C(F)(F)F.O=C(O)C(F)(F)F,Percent Effect,"30.3 µM, […]",-41.36%
CC(C)CC(=O)N1C[C@@H]2CCN(c3ncccn3)C[C@@H]2C1.O=C(O)C(F)(F)F,Percent Effect,"30.3 µM, […]",-27.97%
Cc1cnc(C(=O)N2C[C@H]3CN(Cc4nccs4)C[C@H]3C2)cn1,Percent Effect,"30 µM, 30.03 µM",-50.26%
O=C(N1CCCC1)N1Cc2nccn2CC(COc2cccnc2)C1.O=C(O)C(F)(F)F (configuration not stated),Percent Effect,"30.3 µM, […]",-5.824%
O=C(NCCc1ccn(-c2ccccc2)n1)N1CCC1,Percent Effect,"30 µM, 30.03 µM",105.4%
CCC(C(=O)NCCc1ccn(-c2ccccc2)n1)N1CCCC1=O (configuration not stated),Percent Effect,"30 µM, 30.03 µM",-6.42%
O=C(NCc1nn(-c2ccccc2)c2c1CCC2)N1CCSCC1,Percent Effect,"30 µM, 30.03 µM",-15.48%
O=C(NCCc1ccn(-c2ccccc2)n1)N1CCSCC1,Percent Effect,10 µM,92.88%
O=C(NCCNc1ccccn1)N1CCSCC1,Percent Effect,"30 µM, 30.03 µM",-32.01%
CC1(C)CN(C(=O)NCCc2ccn(-c3ccccc3)n2)CCO1,Percent Effect,"30 µM, 30.03 µM",-25.69%
O=C(O)C(F)(F)F.c1csc(CN2C[C@H](OCC3CCOCC3)[C@H]3COC[C@H]32)n1,Percent Effect,"30.3 µM, […]",-15.06%
CS(=O)(=O)N1CC[C@H]2OCC[C@@]2(C(=O)NCCc2ccccn2)C1.O=C(O)C(F)(F)F,Percent Effect,"30.3 µM, […]",-43.43%
CC(C)(C)n1ncc(NCC(O)c2ccc(F)c(F)c2)c(Cl)c1=O (configuration not stated),Percent Effect,"30 µM, 30.03 µM",-7.617%
CN(Cc1ccccn1)C(=O)[C@H]1CO[C@H]2CCN(CC3CC3)C[C@H]2C1.O=C(O)C(F)(F)F.O=C(O)C(F)(F)F,Percent Effect,"30.3 µM, […]",-96.69%
CNc1ncccc1C(=O)N1CCc2c(nc(N)[nH]c2=O)C1,Percent Effect,"30 µM, 30.03 µM",-10.23%
O=C(O)C(F)(F)F.O=C(O)C(F)(F)F.c1cncc(CN2CCc3c(nnn3CC3CC3)C2COCC2CC2)c1 (configuration not stated),Percent Effect,"30 µM, 30.03 µM",26.56%
